# Records with an inconclusive call do not appear. Values without a mark were called inactive. Active and inactive are the calls of the source. Calls come from the whole dose curve; as a rule, active = well fitted activation curve with a large enough effect in the repeat runs; inconclusive = weak or mixed curves; inactive = flat fitted curve, though single readings scatter.
# Assay: Caspase-3/7 induction in HepG2 cells by small molecules, qHTS assay (AID 1346978); note: nearly all actives have a fitted effect of over 15% in size
# Conditions: HepG2 caspase-3/7 activation, Caspase-Glo luminescence, 17 h; series mostly up to 92.4 µM
# Text: National Center for Advancing Translational Sciences [NCATS] NIH Chemical Genomics Center [NCGC] U.S. Environmental Protection Agency [EPA] National Institutes of Environmental Health Sciences [NIEHS] National Toxicology Program [NTP] Assay overview: Apoptosis is a process of programmed cell death and plays a central role in the development of multicellular organisms. It is a highly regulated process and induces cell death by activating caspases, which are the members of cysteine aspartic acid-specific protease (caspase) family. Caspases involved in apoptosis are classified by their mechanism of action as initiator caspases (caspase-2, -8, -9 and -10) and executioner caspases (caspase-3, -6, and -7). Inhibition of apoptosis results in number of cancers, autoimmune diseases, inflammatory diseases and viral infection. To identify small molecule compounds that induce apoptosis, a homogeneous, luminescent Caspase-Glo 3/7 assay was used. Wild type HepG2 cells were used to screen Tox21 libraries for identifying caspase-3/7 activity inducers.
# Assay Protocol Summary: HepG2 cells were dispensed at 2,000 per well in 5uL of culture medium into white solid bottom 1536-well plates (Corning Life Sciences, Corning, NY) using a Multidrop Combi (Thermo Scientific, Waltham, MA) dispenser. The assay plates were incubated at 37 C and 5% CO2 for 5hr, and then 23nL of compounds dissolved in DMSO and positive control were transferred using a Pintool station (Wako, San Diego, CA). The assay plates were incubated at 37C and 5% CO2 for 17hr. For caspase-3/7 activity read, 4uL of Caspase-Glo 3/7 reagent (Promega Corporation, Madison, WI) was added to each well of the assay plates using Flying Reagent Dispenser (FRD, Aurora Discovery, San Diego, CA) and incubated the assay plates at room temperature for 30min. The luminescence signal was quantified using a ViewLux plate reader (Perkin Elmer, Shelton, CT).
# % is set by controls: 0 for no effect and ±100 for the full control effect.
SMILES,outcome,caspase activation
CCCC[N+](=O)[O-],inactive,
OP(O)c1ccccc1,inactive,
O=C(NC(O)C(Cl)(Cl)Cl)NC(O)C(Cl)(Cl)Cl (stereo not given),inactive,
Nc1c(Cl)c(F)nc(OCC(=O)O)c1Cl,inactive,
CCN(CC)CCOC(=O)C(O)(c1ccccc1)c1ccccc1,inactive,
ClC1=C(Cl)C2(Cl)C(CBr)CC1(Cl)C2(Cl)Cl (stereo not given),inactive,
CC#Cc1cc(C)nc(Nc2ccccc2)n1,inactive,
Cc1cc(OC(=O)N(C)C)nn1C(=O)N(C)C,inactive,
C[N+]1(C)CCCCC1,inactive,
C=C(Cl)CSC(=S)N(CC)CC,inactive,
O=S1(=O)OCCO1,inactive,
Cl/C=C/CCl,inactive,
CCCCOC(C)=O,inactive,
CC(C)N(Cc1ccccc1)C(=O)C(C)(C)C,inactive,
C=CCc1cc(OC)c2c(c1)OCO2,inactive,
O=P(O)(O)c1ccccc1,inactive,
CCN(CCO)CCO,inactive,
COc1cc(CCN)cc(OC)c1OC,inactive,
CN1COCN(Cc2cnc(Cl)s2)/C1=N\[N+](=O)[O-],inactive,
O=C(O)C(F)(F)C(F)(F)C(F)(F)C(F)(F)C(F)(F)C(F)(F)F,inactive,

SMILES,outcome,caspase activation
CC(C)(C)C(=O)Cl,inactive,
CCc1cc(OC)c(C[C@H](C)N)cc1OC,inactive,
O=C(Cl)CCl,inactive,
NNCc1ccccc1,inactive,
CN(C)CCN(C)C,inactive,
CCOC(=O)COc1ccc(Cl)cc1Cl,inactive,
CCSC(=O)Cl,inactive,
COc1cccc([C@@]2(O)CCCC[C@@H]2CN(C)C)c1,inactive,
COP(=O)(OC)O/C(C)=C/C(=O)N(C)C,inactive,
CC(C)(C)NC[C@H](O)c1ccc(O)cc1Cl,inactive,
CC(=O)OCC1=C(C(=O)O)N2C(=O)[C@@H](N)[C@H]2SC1,,0.281% [at 19 µM]
CC(=NC#N)N(C)Cc1ccc(Cl)nc1,inactive,
CCOC(=O)Nc1cccc(OC(=O)Nc2ccccc2)c1,inactive,
CON(C)C(=O)Nc1ccc(Br)cc1,inactive,
C=CCCC#N,inactive,
CCC1(CC)C(=O)C=CNC1=O,inactive,
CN(C)CCc1c[nH]c2cccc(OP(=O)(O)O)c12,inactive,
O=[N+]([O-])CCO,inactive,
[O-][Br+2]([O-])O,inactive,
CC[C@@H](CO)NC(=O)[C@@H]1C=C2c3cccc4c3c(cn4C)C[C@H]2N(C)C1,inactive,

# From PubChem BioAssay (Tox21)
